Results: PubChem BioAssay (EPA / NIEHS)
Where “and” joins values, the source holds several entries; their conditions need not be identical. Equal entries are not always repeated. Records with an inconclusive call do not appear. Calls of active or inactive are those of the source. The calls were made as follows, unless noted: active = hit-call score of the fitted dose curve at least 0.9, where 1 is the maximum; inactive = score below 0.9.

Tests used:
[1] = read-out: Monokine induced gamma interferon (MIG), CXCL9 (gene 4283); assay: BSK_KF3CT_MIG: BioMAP Diversity Plus: KF3CT Assay for Monokine induced gamma interferon (MIG) Biomarker Activity (AID 2284248); settings: primary human keratinocytes with fibroblasts
Method in brief: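 MIG in dosed human skin co-cultures was measured by ELISA at 24 h, relative to DMSO.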

[2] = read-out: Interferon-inducible T-cell alpha chemoattractant (ITAC), CXCL11 (gene 6373); assay: BSK_BE3C_ITAC: BioMAP Diversity Plus: BE3C Assay for Interferon-inducible T-cell alpha chemoattractant (ITAC) Biomarker Activity (AID 2284279); settings: primary human bronchial epithelial cells
Method in brief: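 The assay measures I-TAC levels by ELISA in human primary bronchial epithelial cell cultures 24 hours after chemical treatment. Values reflect signal increase over the DMSO baseline.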

[3] = read-out: Interleukin-8 (IL8), CXCL8 (gene 3576); assay: BSK_BE3C_IL8: BioMAP Diversity Plus: BE3C Assay for Interleukin-8 (IL8) Biomarker Activity (AID 2284280); settings: primary human bronchial epithelial cells
Method in brief: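 IL-8 signal gain, normalised to DMSO vehicle, was scored after a 24 h chemical exposure of primary human bronchial epithelial cells, with detection by ELISA.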

[4] = read-out: Epidermal growth factor receptor (EGFR), EGFR (gene 1956); assay: BSK_BE3C_EGFR: BioMAP Diversity Plus: BE3C Assay for Epidermal growth factor receptor (EGFR) Biomarker Activity (AID 2284281); settings: primary human bronchial epithelial cells
Method in brief: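 Compound is added to human bronchial epithelial cells, cells incubate 24 h, then EGFR is detected by ELISA. Values reflect positive-direction fitting relative to DMSO.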

[5] = read-out: KRT18 (gene 3875); assay: BSK_BE3C_Keratin818: BioMAP Diversity Plus: BE3C Assay for Keratin 818 Biomarker Activity (AID 2284282); settings: primary human bronchial epithelial cells
Method in brief: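 Human primary bronchial epithelial cells in the BE3C system were exposed to test chemical for 24 h, then Keratin 8/18 was quantified by ELISA. Activity was fitted in the positive direction against DMSO as negative control and baseline.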

[6] = read-out: Plasminogen activator inhibitor-1 (PAI1), SERPINE1 (gene 5054); assay: BSK_CASM3C_PAI1: BioMAP Diversity Plus: CASM3C Assay for Plasminogen activator inhibitor-1 (PAI1) Biomarker Activity (AID 2284284); settings: primary human coronary artery smooth muscle cells;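 also: PAI-1 protein level measured by ELISA 24 h after dosing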
[7] = read-out: Monocyte Chemoattractant Protein-1 (MCP1), CCL2 (gene 6347); assay: BSK_hDFCGF_MCP1: BioMAP Diversity Plus: hDFCGF Assay for Monocyte Chemoattractant Protein-1 (MCP1) Biomarker Activity (AID 2284285); settings: primary human foreskin fibroblasts
Method in brief: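 Human foreskin fibroblasts (hDFCGF system) were exposed to compound and secreted MCP-1 was measured by ELISA after 24 hours. Activity was fitted relative to DMSO. Cytotoxicity was checked by SRB total-protein staining in parallel cultures.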

[8] = read-out: Intercellular Adhesion Molecule 1 (ICAM1), ICAM1 (gene 3383); assay: BSK_hDFCGF_ICAM1: BioMAP Diversity Plus: hDFCGF Assay for Intercellular Adhesion Molecule 1 (ICAM1) Biomarker Activity (AID 2284287); settings: primary human foreskin fibroblasts
Method in brief: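 Primary human foreskin fibroblasts (hDFCGF system) dosed with chemical; ICAM-1 quantified by ELISA at 24 h relative to DMSO. Parallel SRB total-protein staining to assess overt cytotoxicity.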

[9] = read-out: TIMP metallopeptidase inhibitor 2 (TIMP2), TIMP2 (gene 7077); assay: BSK_hDFCGF_TIMP2: BioMAP Diversity Plus: hDFCGF Assay for TIMP metallopeptidase inhibitor 2 (TIMP2) Biomarker Activity (AID 2284289); settings: primary human foreskin fibroblasts
Method in brief: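 Primary human foreskin fibroblasts in the hDFCGF system, dosed for 24 h; TIMP-2 level measured by ELISA, fitted in the positive direction against DMSO; cytotoxicity checked in parallel by sulforhodamine B total protein staining.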

[10] = read-out: Thrombomodulin, THBD (gene 7056); assay: BSK_LPS_Thrombomodulin: BioMAP Diversity Plus: LPS Assay for Thrombomodulin Biomarker Activity (AID 2284296); settings: primary human HUVEC with PBMC
Method in brief: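 Human umbilical vein endothelial cells co-cultured with PBMC and stimulated with LPS; cell-surface thrombomodulin measured by ELISA 24 hours after compound. Gain or loss versus DMSO; cytotoxicity checked by SRB staining in parallel cultures.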

[11] = read-out: CD69, CD69 (gene 969); assay: BSK_LPS_CD69: BioMAP Diversity Plus: LPS Assay for CD69 Biomarker Activity (AID 2284303); settings: primary human HUVEC with PBMC
Method in brief: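 Human umbilical vein endothelial cells co-cultured with PBMC under LPS stimulation, chemical exposure 24 h; cell-surface CD69 measured by ELISA and fitted in the positive direction versus DMSO.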

[12] = target: human Ephrin type-A Receptor 1 (EphA1), EPHA1 (gene 2041) (UniProt P21709); assay: NVS_ENZ_hEphA1: NovaScreen (NVS) Enzymatic Assay for human Ephrin type-A Receptor 1 (EphA1) (AID 2283158; active = hit-call score of the fitted dose curve at least 0.9, where 1 is the maximum;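 also: activity is signal loss versus DMSO meaning EphA1 kinase inhibition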)
Method in brief: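 Here the EphA1 protein is recombinant and the substrate fluorescent, with electrophoretic separation before fluorescence detection at 1 hour. Signal loss against DMSO defines activity; plate controls included; follow-up concentration series reach 50 uM.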

[13] = target: Androgen Receptor/SRC-1 Co-activator, AR (gene 367) (UniProt P10275); assay: OT_AR_ARSRC1_0960: Odyssey Thera (OT) 16-hour HEK293T Protein-Complementation Assay for Androgen Receptor/SRC-1 Co-activator (AID 2283353; active = hit-call score of the fitted dose curve at least 0.9, where 1 is the maximum;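 also: actives raise the signal above DMSO so potency reflects increased AR and SRC-1 complex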)
Method in brief: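 HEK293T cells stably expressing AR and SRC-1 fused to split Venus YFP fragments via (Gly4Ser)2 linkers were dosed for 16 h. Nuclear/cytoplasmic fluorescence ratio at 488 nm, ≥400 cells per image, fitted for gain of signal versus DMSO.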

[14] = target: Androgen Receptor/SRC-1 Co-activator, AR (gene 367) (UniProt P10275); assay: OT_AR_ARSRC1_0480: Odyssey Thera (OT) 8-hour HEK293T Protein-Complementation Assay for Androgen Receptor/SRC-1 Co-activator (AID 2283354; active = hit-call score of the fitted dose curve at least 0.9, where 1 is the maximum;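 also: hits raise the complementation signal above DMSO so AC50 marks enhancers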)
Method in brief: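 Measures AR/SRC-1 binding by Venus YFP fragment complementation in HEK293T stable lines at 8 h post-dose. Imaging quantifies the 488nm nucleus/cytoplasm ratio in ≥400 cells; DMSO defines baseline.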

[15] = target: Agonist Androgen Response Element (ARE), AR (gene 367) (UniProt P10275); assay: OT_AR_ARELUC_AG_1440: Odyssey Thera (OT) 24-hour CHO-K1 Luciferase Assay for Agonist Androgen Response Element (ARE) (AID 2283379; active = hit-call score of the fitted dose curve at least 0.9, where 1 is the maximum)
Method in brief: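 Agonist mode, 24 h exposure in CHO-K1 ARE-luciferase cells; values reflect luminescence induction over vehicle.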

[16] = target: AR (gene 367) (UniProt P10275); assay: ACEA_AR_antagonist_80hr: ACEA Biosciences xCELLigence Real-Time Cell Analysis on Androgen Receptor Antagonism for Proliferation (AID 2283787; active = hit-call score of the fitted dose curve at least 0.9, where 1 is the maximum;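 also: 22Rv1 human prostate cancer cells with growth followed by electrical impedance; hits lower the impedance growth signal relative to DMSO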)
Method in brief: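 Growth-kinetic antagonist readout in 22Rv1 cells, taken 80 h after continuous compound exposure. Activity fitted as signal loss relative to DMSO negative control.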

[17] = target: Nucleoli Translocation, AR (gene 367) (UniProt P10275); assay: UPITT_HCI_U2OS_AR_TIF2_Nucleoli_Agonist: University of Pittsburgh U2OS Androgen Receptor-Transcriptional Intermediary Factor 2 (AR-TIF2) Agonism High Content Imaging Assay for Nucleoli Translocation (AID 2283998; active = hit-call score of the fitted dose curve at least 0.9, where 1 is the maximum)
Method in brief: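 High-content images quantify nucleolar accumulation of RFP-fused AR in cells also expressing GFP-TIF2; the endpoint is fitted as signal gain versus DMSO controls across final concentrations of 0.195 to 50 uM.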

[18] = target: Ratio of Nucleoli Translocation and Cytoplasm, AR (gene 367) (UniProt P10275); assay: UPITT_HCI_U2OS_AR_TIF2_Nucleoli_Cytoplasm_Ratio_Antagonist: University of Pittsburgh U2OS Androgen Receptor-Transcriptional Intermediary Factor 2 (AR-TIF2) Antagonism High Content Imaging Assay for Ratio of Nucleoli Translocation and Cytoplasm (AID 2283999; active = hit-call score of the fitted dose curve at least 0.9, where 1 is the maximum;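 also: antagonists lower the DHT-driven ratio of nucleolar to cytoplasmic red signal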)
Method in brief: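 U2OS cells expressing RFP-tagged human AR and GFP-tagged TIF2; compounds tested at 20 uM final (0.2% DMSO) in primary screen, 0.195–50 uM (0.5% DMSO) for concentration response. Readout: nucleolar-to-cytoplasmic red fluorescence ratio by high-content imaging, fitted relative to DHT.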

[19] = target: Ratio of Nucleoli Translocation and Cytoplasm, AR (gene 367) (UniProt P10275); assay: UPITT_HCI_U2OS_AR_TIF2_Nucleoli_Cytoplasm_Ratio_Agonist: University of Pittsburgh U2OS Androgen Receptor-Transcriptional Intermediary Factor 2 (AR-TIF2) Agonism High Content Imaging Assay for Ratio of Nucleoli Translocation and Cytoplasm (AID 2284000; active = hit-call score of the fitted dose curve at least 0.9, where 1 is the maximum;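 also: hits raise the red nucleolar to cytoplasm ratio above vehicle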)
Method in brief: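 Read-out first: nucleolar-to-cytoplasm ratio of red (AR-RFP) signal, quantified by high-content imaging in U2OS cells co-expressing TIF2-GFP. Activity is scored as signal increase over DMSO. Single-point screening used 20 uM final (0.2% DMSO).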

[20] = target: Estrogen receptor (Homo sapiens) + Estrogen receptor beta (Homo sapiens) (UniProt P03372+Q92731); assay: OT_ER_ERaERb_1440: Odyssey Thera (OT) 24-hour HEK293T Protein-Complementation Assay for Estrogen Receptor-alpha/-beta Homodimer (AID 2283356; active = hit-call score of the fitted dose curve at least 0.9, where 1 is the maximum;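 also: heteromer of ER alpha and ER beta binding domains; hits raise reporter fluorescence and both agonists and antagonists give an increase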)
Method in brief: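 24 h exposure; HEK293T PCA cells with ERα/ERβ LBD fragments; signal rise in nuclear or whole-cell fluorescence over vehicle.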

Measured: AC50

human Ephrin type-A Receptor 1 (EphA1), EPHA1 (gene 2041), sequence (P21709 whole entry, looked up): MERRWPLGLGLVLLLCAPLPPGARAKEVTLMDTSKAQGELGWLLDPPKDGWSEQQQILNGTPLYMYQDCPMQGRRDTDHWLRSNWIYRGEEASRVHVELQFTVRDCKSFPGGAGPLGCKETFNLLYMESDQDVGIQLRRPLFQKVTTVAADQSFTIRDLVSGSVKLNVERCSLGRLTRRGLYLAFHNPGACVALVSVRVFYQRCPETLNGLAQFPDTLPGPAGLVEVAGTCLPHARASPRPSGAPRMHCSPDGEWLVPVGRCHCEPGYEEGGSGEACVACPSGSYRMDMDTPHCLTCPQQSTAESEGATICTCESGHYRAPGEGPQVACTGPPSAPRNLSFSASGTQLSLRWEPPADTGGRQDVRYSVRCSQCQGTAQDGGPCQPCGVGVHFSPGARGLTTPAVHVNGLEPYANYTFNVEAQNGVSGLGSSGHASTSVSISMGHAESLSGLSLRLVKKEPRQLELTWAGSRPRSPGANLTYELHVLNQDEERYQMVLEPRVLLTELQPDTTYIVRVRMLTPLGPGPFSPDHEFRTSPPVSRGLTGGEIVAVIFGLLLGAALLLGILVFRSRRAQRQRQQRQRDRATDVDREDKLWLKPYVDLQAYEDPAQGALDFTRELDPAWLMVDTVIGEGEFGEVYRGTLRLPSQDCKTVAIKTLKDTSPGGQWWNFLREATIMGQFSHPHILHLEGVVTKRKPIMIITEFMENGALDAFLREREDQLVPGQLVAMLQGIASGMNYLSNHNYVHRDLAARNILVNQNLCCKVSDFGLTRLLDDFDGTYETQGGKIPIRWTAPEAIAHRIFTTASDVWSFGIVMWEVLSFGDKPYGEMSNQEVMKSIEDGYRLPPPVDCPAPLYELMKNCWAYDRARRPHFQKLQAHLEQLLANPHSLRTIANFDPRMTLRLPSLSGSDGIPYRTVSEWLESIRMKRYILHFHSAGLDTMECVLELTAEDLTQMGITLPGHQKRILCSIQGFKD
Estrogen receptor (Homo sapiens) + Estrogen receptor beta (Homo sapiens), sequence (P03372 whole entry, looked up, the tested form may be a part): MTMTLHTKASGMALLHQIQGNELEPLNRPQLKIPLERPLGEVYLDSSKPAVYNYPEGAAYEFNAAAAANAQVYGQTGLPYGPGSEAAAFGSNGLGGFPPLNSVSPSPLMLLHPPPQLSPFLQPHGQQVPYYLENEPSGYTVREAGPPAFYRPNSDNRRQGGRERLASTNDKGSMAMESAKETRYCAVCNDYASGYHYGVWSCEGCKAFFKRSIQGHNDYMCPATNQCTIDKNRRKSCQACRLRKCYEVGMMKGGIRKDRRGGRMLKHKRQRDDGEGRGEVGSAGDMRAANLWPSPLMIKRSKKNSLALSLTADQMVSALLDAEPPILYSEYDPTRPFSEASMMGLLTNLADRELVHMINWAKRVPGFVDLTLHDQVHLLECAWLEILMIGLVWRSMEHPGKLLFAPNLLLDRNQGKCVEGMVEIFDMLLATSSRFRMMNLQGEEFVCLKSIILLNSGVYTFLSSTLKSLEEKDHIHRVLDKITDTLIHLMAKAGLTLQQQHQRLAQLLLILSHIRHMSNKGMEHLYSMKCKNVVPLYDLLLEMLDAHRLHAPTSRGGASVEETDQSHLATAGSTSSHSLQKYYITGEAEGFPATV
Estrogen receptor (Homo sapiens) + Estrogen receptor beta (Homo sapiens), sequence (Q92731 whole entry, looked up, the tested form may be a part): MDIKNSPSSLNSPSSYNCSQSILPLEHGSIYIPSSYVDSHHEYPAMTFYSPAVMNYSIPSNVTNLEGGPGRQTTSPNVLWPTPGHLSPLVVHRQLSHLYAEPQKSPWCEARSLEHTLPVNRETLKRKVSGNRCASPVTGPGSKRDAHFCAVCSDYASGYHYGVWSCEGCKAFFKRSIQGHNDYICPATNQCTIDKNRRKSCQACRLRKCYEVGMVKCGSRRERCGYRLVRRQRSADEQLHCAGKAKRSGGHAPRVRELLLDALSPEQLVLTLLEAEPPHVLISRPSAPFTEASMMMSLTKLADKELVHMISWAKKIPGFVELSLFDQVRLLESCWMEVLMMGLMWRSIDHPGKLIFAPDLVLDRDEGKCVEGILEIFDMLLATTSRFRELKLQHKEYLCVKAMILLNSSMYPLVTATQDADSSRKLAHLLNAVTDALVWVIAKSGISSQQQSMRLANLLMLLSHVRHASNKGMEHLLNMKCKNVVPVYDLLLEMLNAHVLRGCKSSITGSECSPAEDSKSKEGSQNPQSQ
AR (gene 367), sequence (P10275 whole entry, looked up): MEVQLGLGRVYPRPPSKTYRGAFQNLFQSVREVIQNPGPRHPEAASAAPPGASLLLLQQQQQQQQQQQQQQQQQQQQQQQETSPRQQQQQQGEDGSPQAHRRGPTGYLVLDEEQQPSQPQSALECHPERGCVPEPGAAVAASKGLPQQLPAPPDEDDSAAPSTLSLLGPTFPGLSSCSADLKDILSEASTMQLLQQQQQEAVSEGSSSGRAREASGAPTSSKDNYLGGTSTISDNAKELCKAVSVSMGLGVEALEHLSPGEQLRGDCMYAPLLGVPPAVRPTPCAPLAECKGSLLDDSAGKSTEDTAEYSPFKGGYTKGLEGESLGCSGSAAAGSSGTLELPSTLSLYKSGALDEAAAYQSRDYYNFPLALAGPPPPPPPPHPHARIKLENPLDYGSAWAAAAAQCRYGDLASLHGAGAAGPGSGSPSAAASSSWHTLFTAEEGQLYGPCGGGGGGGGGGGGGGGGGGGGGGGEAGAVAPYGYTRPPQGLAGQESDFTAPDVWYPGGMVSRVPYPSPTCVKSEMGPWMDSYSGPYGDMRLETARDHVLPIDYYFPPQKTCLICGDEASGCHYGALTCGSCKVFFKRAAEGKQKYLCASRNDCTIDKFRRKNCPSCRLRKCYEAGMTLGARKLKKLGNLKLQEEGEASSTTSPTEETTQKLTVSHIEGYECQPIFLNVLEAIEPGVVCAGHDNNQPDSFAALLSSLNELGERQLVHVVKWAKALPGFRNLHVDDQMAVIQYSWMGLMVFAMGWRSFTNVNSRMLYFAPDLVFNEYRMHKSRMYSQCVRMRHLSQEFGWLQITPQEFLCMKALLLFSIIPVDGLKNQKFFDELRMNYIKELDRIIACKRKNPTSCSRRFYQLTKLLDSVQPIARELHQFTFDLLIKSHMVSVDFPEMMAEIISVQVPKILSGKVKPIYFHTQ
Nucleoli Translocation, AR (gene 367), sequence (P10275 whole entry, looked up, the tested form may be a part): as the sequence (P10275 whole entry, looked up) above
Agonist Androgen Response Element (ARE), AR (gene 367), sequence (P10275 whole entry, looked up): as above
Ratio of Nucleoli Translocation and Cytoplasm, AR (gene 367), sequence (P10275 whole entry, looked up): as above
Androgen Receptor/SRC-1 Co-activator, AR (gene 367), sequence (P10275 whole entry, looked up, the tested form may be a part): as the sequence (P10275 whole entry, looked up) above

CN(C)Cc1cc(C(C)(C)C)c(O)c(C(C)(C)C)c1
active: [11] 20 µM and 23.1 µM
inactive: [1] | [2] | [3] | [4] | [5] | [6] | [7] | [8] | [9] | [10]

CCCOCCC
inactive: [12]

O=C(c1ccccc1)c1ccccc1O
inactive: [13] | [14] | [15] | [16] | [17] | [18] | [19]

CCCCCCC1CCC(=O)O1 (stereo not given)
inactive: [20]

CO[Si](CCCNCCN)(OC)OC
inactive: [13] | [14] | [15] | [16] | [17] | [18] | [19]

CCOC(=O)c1ccccc1
inactive: [20]

C=C1CC[C@H]2C[C@@H]1C2(C)C
inactive: [20]

Cc1cc(C)c(S(=O)(=O)O)cc1N=Nc1cc(S(=O)(=O)O)c2ccccc2c1O
inactive: [13] | [14] | [15] | [16] | [17] | [18] | [19]

N#CCN(CC#N)CCN(CC#N)CC#N
inactive: [12]

Cc1ccccc1S(N)(=O)=O
inactive: [12]

CC[N+](CC)(CC(=O)Nc1c(C)cccc1C)Cc1ccccc1 (tested in a mixture with another compound)
inactive: [1] | [2] | [3] | [4] | [5] | [6] | [7] | [8] | [9] | [10] | [11]

C1CN(CCOCCN2CCOCC2)CCO1
inactive: [1] | [2] | [3] | [4] | [5] | [6] | [7] | [8] | [9] | [10] | [11]
